Compound activity as filed in PubChem BioAssay.
A selection: hits, their analogues and other compounds. The true share with any hit is near 6.7%.
Pf Dd2 growth: inhibitors of Plasmodium falciparum Dd2 growth; AID 1159554; 2.3% of 94,000 active; activity change, % at 10 µM; P. falciparum Dd2 growth, SYBR Green, 72 h; hits give low values; in the data active means activity change below about -80%; inconclusive means no clear call, values can overlap the other calls
C diff growth: inhibitors of Clostridium difficile growth | Clostridium difficile clinical isolate growth, OD600, 24 h; hits give low values | growth activity, negative = inhibition, % at 16 µg/mL (by protocol) | 0.25% of 86,000 active | AID 1259249;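 active means mean growth activity at or below -80% and every replicate also at or below -80%; inconclusive means mean at or below -80% but some replicate above -80%; inactive means mean growth activity above -80%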;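 further: 0% = DMSO wells and -100% = levofloxacin 16 µg/mL wells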
T cruzi growth-1: T. cruzi proliferation inhibition. inhibition, % at 8.34 µM. 5.9% of 77,000 active. T. cruzi beta-gal in NIH3T3, GalScreen luminescence, 90 h;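 active means mean inhibition above about 93%, with at least 55% of replicates each passing it, limit read from the data, passing the limit was not always enough; inconclusive means only one of those two conditions holds; inactive means neither condition holds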
T cruzi growth-2: Trypanosoma cruzi proliferation inhibition; shares compounds with T cruzi growth-1; T. cruzi beta-gal in NIH3T3, GalScreen luminescence, 90 h; 72% of 5,600 active; inhibition, % at 8.35 µM;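 active means mean replicate inhibition above about 95% and at least 55% of replicates individually reaching it, limit read from the data; inconclusive means only one of the two criteria is met; inactive means neither criterion is met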
T cruzi growth-3: Trypanosoma cruzi proliferation inhibition; T. cruzi beta-gal in NIH3T3, GalScreen luminescence, 90 h; inhibition, % at 2.09 µM; 21% of 5,600 active; shares compounds with T cruzi growth-1; AID 651740;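 active means mean inhibition above about 95%, with at least 55% of replicates also reaching it, limit read from the data; inconclusive means meets just one of the two conditions; inactive means meets neither condition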;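 further: plate controls were neutral control median for no effect and positive control median for full effect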
NIH3T3 tox: NIH/3T3 (mouse) viability loss; shares compounds with T cruzi growth-1; NIH/3T3 viability, CellTiter-Glo ATP luminescence, 90 h; cytotoxicity (signal decrease), % at 8.35 µM; 14% of 5,600 active; AID 651742;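 active means mean signal decrease across replicates above about 35% based on untreated-well scatter, with enough replicates individually passing, limit read from the data; inconclusive means no rule stated though some were filed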;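 further: 0% = median of neutral control wells and 100% = median of positive control wells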
NIH3T3 tox 2: kills mouse NIH/3T3 fibroblasts; shares compounds with T cruzi growth-1; NIH/3T3 viability, CellTiter-Glo ATP luminescence, 90 h; inhibition, % at 24.9 µM; 56% of 5,600 active; AID 651744;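 active means mean loss of cell viability signal at or above a set limit, and enough replicates individually reaching it; inconclusive means meets only the mean limit or only the replicate share; inactive means meets neither condition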;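 further: 0% = median of neutral control wells and 100% = median of positive control wells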
An asterisk follows results filed as active; u = inconclusive; x = no result shown.

SMILES | Pf Dd2 growth | C diff growth | T cruzi growth-1 | T cruzi growth-2 | T cruzi growth-3 | NIH3T3 tox | NIH3T3 tox 2
CC(C)(O)c1cn([C@@H]2C[C@@H]3O[C@@H](CO)CC[C@@H]3O[C@@H]2CCc2ccc(-c3ccncc3)cc2)nn1 | -15 | -5 | x | x | x | x | x
C=CC[C@]1(C(=O)N(C)C)N=C(c2ccc(OCCCO)cc2)O[C@H]1c1ccccc1 | x | 1 | x | x | x | x | x
CC(C)C#Cc1ccc([C@H]2[C@H](C#N)N(C(=O)C3CC3)[C@H]2CO)cc1 | -10 | -6 | 83 | x | x | x | x
C[C@@H]1CN([C@@H](C)CO)S(=O)(=O)c2ccc(C3=CCCC3)cc2O[C@@H]1CN(C)S(=O)(=O)c1cn(C)cn1 | 33 | -5 | -14 | x | x | x | x
C[C@@H]1CN([C@H](C)CO)S(=O)(=O)c2ccc(C3=CCCCC3)cc2O[C@H]1CN(C)C(=O)Cc1ccncc1 | -79 | -2 | 100* | 103* | 66 | 28 | 36*
CCCN(C)C[C@H]1OCCCC[C@H](C)Oc2ccc(NS(=O)(=O)c3cccs3)cc2C(=O)N([C@H](C)CO)C[C@H]1C | u | 5 | 26 | x | x | x | x
COCCNC(=O)C[C@@H]1C[C@H]2c3cc(NC(=O)c4cccnc4)ccc3O[C@H]2[C@H](CO)O1 | 8 | -1 | 21 | x | x | x | x
Cc1ccccc1-c1ccc([C@H]2[C@@H](CO)N3CCCCN(C(=O)Nc4ccc(F)cc4)C[C@H]23)cc1 | -35 | 26 | 101* | 98* | u | 94* | 103*
COc1ccc(CN(C)C[C@@H]2OCCCC[C@H](C)Oc3ccc(NC(=O)Nc4cccc5ccccc45)cc3C(=O)N([C@@H](C)CO)C[C@H]2C)cc1 | -80 | -57 | 94 | x | x | x | x
C[C@@H]1CN([C@H](C)CO)C(=O)c2cc(NC(=O)Nc3ccc(C(F)(F)F)cc3)ccc2O[C@@H](C)CCCCO[C@H]1CN(C)S(=O)(=O)c1ccccc1 | -48 | 2 | 98* | 102* | 109* | 19 | 32
COc1ccccc1S(=O)(=O)N(C)C[C@@H]1Oc2cc(/C=C/c3ccccc3)ccc2S(=O)(=O)N([C@@H](C)CO)C[C@@H]1C | -37 | 5 | 93 | x | x | x | x
C[C@H]1CCCCO[C@H](CN(C)C(=O)Nc2ccc(C(F)(F)F)cc2)[C@@H](C)CN([C@@H](C)CO)C(=O)c2cc(NC(=O)Cc3ccccc3)ccc2O1 | -89* | 1 | u | 101* | 113* | 30 | 17
OC[C@@H]1[C@@H](c2ccc(-c3cccnc3)cc2)[C@@H]2CN(CC3CCOCC3)CCCCN12 | -55 | -1 | -47 | x | x | x | x
Cc1ccc(-c2cnc3c(c2)C(=O)N([C@H](C)CO)C[C@@H](C)[C@@H](CN(C)C)O3)cc1 | 26 | -1 | -69 | x | x | x | x
Cc1ccc(S(=O)(=O)N[C@@H]2C=C[C@H](CC(=O)NCCCN(C)C)O[C@@H]2CO)cc1 | 9 | -1 | -33 | x | x | x | x
COc1ccc(C(=O)N2C[C@H]3[C@@H](c4ccccc42)[C@H](CO)N3C(=O)c2ccc(F)cc2)cc1 | 32 | -7 | 33 | x | x | x | x
C/C=C/c1ccc([C@@H]2[C@@H](CO)N(C(C)=O)C23CN(C(=O)c2cnccn2)C3)cc1 | -20 | -11 | x | x | x | x | x
COc1ccc2c3c(n(C)c2c1)[C@@H](CO)N(C(=O)c1cccnc1)CC31CN(C)C1 | 14 | -5 | x | x | x | x | x
Cc1ccc(S(=O)(=O)N2CC[C@@H]3[C@H]2c2cc(C#Cc4ccccc4F)ccc2N[C@@H]3CO)cc1 | -1 | 46 | u | 113* | 110* | 24 | u
O=C(C[C@H]1CC[C@@H](NS(=O)(=O)c2ccc(F)cc2)[C@H](CO)O1)NC1CCC1 | 13 | 0 | 119* | 47 | 28 | 8 | 15
OC[C@H]1[C@H](c2ccc(-c3cccc(F)c3)cc2)[C@H]2CN(CCC(F)(F)F)CCCCN21 | 18 | 29 | 88 | x | x | x | x
C[C@H](CO)N1C[C@H](C)[C@@H](CN(C)S(=O)(=O)c2ccc(Cl)cc2)OCCCC[C@H](C)Oc2ccc(NS(=O)(=O)c3ccc(Cl)cc3)cc2C1=O | -29 | 4 | 87 | x | x | x | x
CC(C)CC#Cc1cnc2c(c1)C(=O)N([C@@H](C)CO)C[C@@H](C)[C@H](CN(C)S(=O)(=O)c1ccccc1)O2 | -22 | -10 | 78 | x | x | x | x
C[C@@H]1CN([C@@H](C)CO)C(=O)c2cccc(NC(=O)c3nc4ccccc4s3)c2O[C@@H]1CN(C)Cc1ccc(C(=O)O)cc1 | -23 | -4 | 40 | x | x | x | x
C/C=C/c1ccc([C@@H]2[C@@H](C#N)N(c3ncc(CC)s3)[C@H]2CO)cc1 | 30 | 16 | 102* | 96* | 17 | 2 | 53*
SMILES | Pf Dd2 growth | C diff growth | T cruzi growth-1 | T cruzi growth-2 | T cruzi growth-3 | NIH3T3 tox | NIH3T3 tox 2
COc1cccc(S(=O)(=O)N(C)C[C@@H]2Oc3ncc(-c4cc5ccccc5o4)cc3C(=O)N([C@H](C)CO)C[C@@H]2C)c1 | -67 | 2 | 109* | 104* | 73 | 39* | 16
Cc1ccc(S(=O)(=O)Nc2ccc3c(c2)CC(=O)N([C@@H](C)CO)C[C@@H](C)[C@H](CN(C)Cc2ccc(Cl)c(Cl)c2)O3)cc1 | 2 | 62 | 9 | x | x | x | x
C[C@H]1CN([C@@H](C)CO)S(=O)(=O)c2ccc(C#CCC3CCCC3)cc2O[C@@H]1CN(C)C(=O)CN(C)C | -72 | 4 | 122 | x | x | x | x
C[C@H]1CCCCO[C@H](CN(C)C(=O)Nc2ccccc2)[C@@H](C)CN([C@@H](C)CO)C(=O)c2cc(NC(=O)Nc3ccccc3)ccc2O1 | -48 | -5 | 98* | 109* | 20 | 16 | 12
COc1ccc(-c2ccc([C@@H]3[C@@H](C#N)N(C(=O)C4CC4)[C@H]3CO)cc2)cc1 | -35 | -4 | 80 | x | x | x | x
COCC#Cc1ccc2c(c1)O[C@@H](CN(C)Cc1ccc(F)cc1)[C@@H](C)CN([C@H](C)CO)S2(=O)=O | -39 | -1 | 55 | x | x | x | x
COCC#Cc1cnc2c(c1)C(=O)N([C@@H](C)CO)C[C@@H](C)[C@H](CN(C)C(=O)C1CCC1)O2 | 16 | -2 | 46 | x | x | x | x
C[C@@H]1CN([C@H](C)CO)C(=O)c2cc(-c3cccc(F)c3)cnc2O[C@@H]1CN(C)C(=O)C1CC1 | 17 | x | 15 | x | x | x | x
COc1ccc(S(=O)(=O)N2CCCCN3[C@H](C2)[C@@H](c2ccc(C#CC4CC4)cc2)[C@@H]3CO)cc1 | 15 | 30 | 107* | 100* | 108* | 38* | 77*
O=C(C[C@@H]1CC[C@@H]2[C@H](COC[C@H](O)CN2S(=O)(=O)c2ccc(F)cc2)O1)N[C@H]1CCN(Cc2ccccc2)C1 | -12 | 1 | 22 | x | x | x | x
COc1cccc(NC(=O)N[C@@H]2C=C[C@H](CC(=O)N3CCN(C)CC3)O[C@H]2CO)c1 | -3 | 1 | -24 | x | x | x | x
